# Measured values as given in PubChem BioAssay AID463190 (Sanford-Burnham Center for Chemical Genomics, 2010).
# Where “and” joins values, the source holds several entries; their conditions need not be identical. Equal entries are not always repeated. Among all 330,000 compounds or so, about 7,300 (2.2%) were called active.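 Rule for the calls: active = inhibition of at least 40%; inactive = the rest.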 The sample as a whole holds a higher share of actives than the screen did.
# Test: growth inhibition of tim10-1 ts yeast – luminescence, uHTS, primary screen (AID 463190);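 note: mutant grown at 25 °C; 0% = DMSO wells with yeast and 100% = wells holding no yeast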
# Conditions: S. cerevisiae tim10-1 ts strain growth, BacTiter-Glo, 24 h; at 20 µM; stronger effect = higher value
row,SMILES,inhibition
1,CCCCCCCNC(=O)C1(CC2CC(c3cccc(Br)c3)=NO2)CCN(C(=O)c2cc(OCC)c(OCC)c(OCC)c2)CC1 (stereo not given),-4.27% (inactive)
2,CSC1=N/C(=C\C=C\c2cccs2)C(=O)S1,47.1% (active)
3,Cn1cccc1/C=N/NC(=O)CNc1cccc2ccccc12,13.6% (inactive)
4,COc1ccccc1C1C(C#N)=C(N)Oc2c1c(-c1ccccc1)nn2-c1ccccc1 (stereo not given),40.7% (active)
5,CCOc1ccc(C(=O)NC2CCN(C(=O)Nc3ccccc3OC)CC2)cc1,6.63% (inactive)
6,O=C(c1cnc(Cl)c(Cl)c1)N1CCN(S(=O)(=O)c2ccc(F)cc2)CC1,3.46% (inactive)
7,COc1ccc(C(=O)CN2C(=O)NC3(CCc4ccccc43)C2=O)c(OC)c1 (stereo not given),-9.01% (inactive)
8,COc1ccccc1N1CCN(C(=O)c2ccc(Cl)c(S(=O)(=O)N3CCCC3)c2)CC1,22% (inactive)
9,C[C@@H](C(=O)N1CCNCC1)n1cc(CCC(=O)O)nn1,-7.39% (inactive)
10,C=Cn1c(C(=O)O)ccc1-c1ccc(OC)cc1,4.85% (inactive)
11,CCOC(=O)C(Cc1ccccc1)NC(=O)CCC(=O)c1ccc(OC)cc1 (stereo not given),23.1% (inactive)
12,COc1ccc(C(=O)OCC(=O)c2ccc(Cl)s2)c(OC)c1OC,6.36% (inactive)
13,O=C(CN1CCN(C2CCCCC2)CC1)Nc1ccccc1N1CCCCC1,-10.4% (inactive)
14,Cc1cccc(OCC(O)Cn2c(N3CCCCC3)nc3c2c(=O)[nH]c(=O)n3C)c1 (stereo not given),12.9% (inactive)
15,COc1ccccc1C(=O)NCC(=O)NCCSc1ccc(Br)cc1,12.5% (inactive)
16,FC(F)(F)c1nnc2c3ccccc3c(Cl)nn12,17.8% (inactive)
17,Clc1ccc(Nc2ccc3ccccc3n2)cc1,54.1% (active)
18,Cc1ccc(NC(=O)CSc2cccc3cccnc23)c(C)c1,25.4% (inactive)
19,CCCCCCOc1ccc(OC(=O)c2cccnc2)cc1,7.23% (inactive)
20,CNC(C)C#Cc1ccc2sc3cc(OC)c(OC)cc3c(=O)c2c1 (stereo not given),43.4% (active)
21,CCCCCCSc1nsc(N)n1,26.2% (inactive)
22,Cc1nc(/N=C(\N)NC(=O)NC2CCCCC2)nc2ccccc12,-11.5% (inactive)
23,CCOC(=O)c1ccc(NNC(C)=O)c([N+](=O)[O-])c1,9.84% (inactive)
24,O=C(O)Cc1csc(-c2cccc(Oc3ccccc3)c2)n1,7.9% (inactive) and -6.65% (inactive)

row,SMILES,inhibition
1,CC(C)Cc1nnc(NC(=O)CN2C(=O)NC3(CCCCC3)C2=O)s1,-6.92% (inactive)
2,O=C(NCc1ccccc1Cl)c1csc2c1CCCCC2,12.3% (inactive)
3,CN(Cc1c(F)cccc1Cl)S(=O)(=O)c1cccs1,-0.379% (inactive)
4,COC(=O)c1ccc(CNC(=O)c2ccc(S(=O)(=O)N3CCCCCC3)cc2)cc1,14.2% (inactive)
5,COc1ccccc1CNC(=O)c1ccc(SC)cc1OC,41.4% (active)
6,O=C(Nc1ccc(Br)cn1)c1ccc([N+](=O)[O-])o1,66.6% (active)
7,Cc1[nH][nH]c(=O)c1C(c1ccc(-c2ccc(Cl)cc2)o1)c1c(C)[nH][nH]c1=O,67.1% (active)
8,CC1CCCCC1NC(=O)COc1ccc(C#N)cc1 (stereo not given),-1.06% (inactive)
9,O=C(CCc1ccccc1F)N1CCN(c2ccccc2)CC1,6.47% (inactive)
10,COc1ccccc1N1CCN(C(=O)c2cc(=O)c3cc(C)cc(C)c3o2)CC1,45.3% (active)
11,COc1ccc(-c2oc3ncn(Cc4ccco4)c(=N)c3c2-c2ccc(OC)cc2)cc1,41.7% (active)
12,COc1ccc(-c2oc3ncnc(NCCCO)c3c2-c2ccc(OC)cc2)cc1,9.86% (inactive)
13,CCCCCCC(=O)N(O)C1CC(=O)N(c2ccccc2)C1=O (stereo not given),33.7% (inactive)
14,CCOc1ccc(CN2CCN(Cc3ccc(C)o3)CC2CCO)cc1 (stereo not given),5.81% (inactive)
15,O=C(COC(=O)C1CC2C=CC1C2)Nc1ccccc1 (stereo not given),13.3% (inactive)
16,O=c1cccc(-c2ccc(Br)cc2)o1,4.04% (inactive)
17,Cc1cc(C)cc(OCC(=O)NNC(=O)CCN2C(=O)c3ccccc3C2=O)c1,9.29% (inactive)
18,CCOc1ccc(NC(=O)C2CC(=O)N=C(N)S2)cc1 (stereo not given),3.69% (inactive)
19,Cc1ccc(Sc2cc(N3CCOCC3)nc(-c3ccccc3)n2)cc1,20.9% (inactive)
20,CCCOc1ccc(Cc2c(Cl)nc(SC)nc2NC)cc1,35.5% (inactive)
21,Cn1c2ccccc2n2c(=O)c(=O)n(CC(=O)c3ccc(F)cc3)nc12,-14.7% (inactive)
22,CCOC(=O)CSc1nc2c(c(=O)n(Cc3ccccc3Cl)c(=O)n2C)n1C,47.6% (active)
23,Oc1c(C(c2ccccn2)N2CCOCC2)ccc2cccnc12 (stereo not given),43.7% (active)
24,Cc1ccc(NC(=O)NC(=O)N(C2CCCCC2)S(=O)(=O)c2ccccc2)cc1,13.6% (inactive)

row,SMILES,inhibition
1,Cc1ccc(Oc2cnn(-c3ccccc3)c(=O)c2Br)cc1,42.1% (active)
2,O=C(N/N=C/c1ccc(OCC2COCCO2)cc1)c1ccc(Br)cc1 (stereo not given),-0.668% (inactive)
3,Cn1c(=O)c2c(nc(SCC(=O)Nc3ccccc3N3CCCCC3)n2C)n(C)c1=O,-4.92% (inactive)
4,CCOC(=O)c1ccc(NC(=O)c2nc[nH]c2C(=O)NCc2ccccc2)cc1,41.1% (active)
5,COc1ccc2c(c1)c(C(=O)N/N=C/c1cccs1)c(C)n2C,44.8% (active)
6,COC(=O)c1c(-c2cccs2)csc1NC(=O)CSc1ncnc2sc(C)c(C)c12,17.6% (inactive)
7,O=c1oc(-c2ccco2)nc2sc3c(c12)CCCCC3,41.5% (active)
8,CCn1c(Cc2ccccc2)nnc1SCc1nc2ccccc2c(=O)[nH]1,8.33% (inactive)
9,C(=N\N1CCN(c2ccccn2)CC1)/C1=C(N2CCOCC2)C(=C/c2ccccc2)/CC1,34.3% (inactive)
10,CCC1(C)NC(=O)N(CC(=O)N2CCN(c3cccc(Cl)c3)CC2)C1=O (stereo not given),9.91% (inactive)
11,O=[N+]([O-])c1ccc(N/N=C/c2ccccc2)cc1,40.7% (active)
12,COc1ccc(Cn2c(-c3ccc(Cl)cc3)c[n+]3ccccc23)cc1,48.6% (active)
13,Cc1ccc(CC(=O)Nc2ccc(S(=O)(=O)N3CCOCC3)cc2)cc1C,19% (inactive)
14,Cc1ccc(C(=O)NCC(=O)OCC(=O)Nc2cccc(S(=O)(=O)N3CCCC3)c2)cc1C,-7% (inactive)
15,CCOc1ccc2oc(C(=O)N(CC)CC(=O)Nc3ccc(NC(C)=O)cc3)c(C)c2c1,16.8% (inactive)
16,CCOC(=O)c1cccc(NC(=O)CCOc2ccccc2)c1,12.6% (inactive)
17,CN(C)CCCN(C(=O)c1ccc(S(=O)(=O)N2CCCCCC2)cc1)c1nc2cc3c(cc2s1)OCCO3,27.4% (inactive)
18,Cc1nn(CC(=O)NCCc2ccccc2)c(=O)c2cc3occc3n12,-16.4% (inactive)
19,COc1ccc(CNC(=O)CCn2cccc2)cc1,9.29% (inactive)
20,Cc1cccc(NC(=O)c2cc([N+](=O)[O-])ccc2N2CCN(C)CC2)c1,10% (inactive)
21,O=C(CC(O)(C(F)(F)F)C(F)(F)F)Nc1ccc(Cl)c(Cl)c1,85.2% (active)
22,CC(=O)/C(=N\Nc1ccc(Cl)cc1Cl)Sc1cccc2cccnc12,53.2% (active)
23,Cc1ccc(S(=O)(=O)NCCC(=O)NCc2ccc(Cl)cc2)cc1C,8.85% (inactive)
24,COc1ccc(C(=O)Nc2cc(C)c(NC(=O)c3ccccc3OC)cn2)cc1,-34.5% (inactive)

row,SMILES,inhibition
1,COc1ccc(NCc2nnc(SCc3ccccc3)n2-c2ccc(OC)cc2)cc1,49.4% (active)
2,C/C(=N/O)c1ccc(N2C(=O)C3C4C=CC(C3C2=O)C2C3C(=O)N(c5ccc(/C(C)=N/O)cc5)C(=O)C3C42)cc1 (stereo not given),6.62% (inactive)
3,CCOc1cccc(=O)c2c(C)n(CC3CCCO3)c(C)c12 (stereo not given),1.25% (inactive)
4,Cn1c(C(=O)N2CCCC(C(=O)NCc3ccccc3)C2)cc2sccc21 (stereo not given),-2.21% (inactive)
5,CCOC(=O)N1CCC(N(CCOC)C(=O)Nc2ccc(C)c(C)c2)CC1,26.7% (inactive)
6,O=C(CC1CCCCC1)NCc1ccccc1,11.1% (inactive)
7,COc1ccc(C(=O)COC(=O)COc2ccc(C)c(C)c2)cc1,10.1% (inactive)
8,c1ccc(-c2cnc(CN3CCN(c4ccccc4)CC3)o2)cc1,2.4% (inactive)
9,c1ccc(Cc2ccc(OCCn3ccnc3)cc2)cc1,-1.87% (inactive)
10,C[n+]1ccccc1C1CCCC/C1=N\Nc1ccc([N+](=O)[O-])cc1[N+](=O)[O-] (stereo not given),28% (inactive)
11,COc1ccc2c(CC(=O)N3CCc4cc(OC)c(OC)cc4C3)coc2c1,8.12% (inactive)
12,O=C1COc2ccc(S(=O)(=O)Nc3ccc(OC(F)(F)F)cc3)cc2N1,18.6% (inactive)
13,NS(=O)(=O)c1ccc(CCNC(=O)c2ccc([N+](=O)[O-])cc2[N+](=O)[O-])cc1,2.98% (inactive)
14,O=C1CSC2=NCN(c3ccccc3)CN12,-4.56% (inactive)
15,Cc1ccc(C(=O)N/N=C\c2cc(Br)c(Br)o2)cn1,3.87% (inactive)
16,Cc1nn(Cc2ccc(F)cc2)c(C)c1NC(=O)c1cccnc1Cl,-0.56% (inactive)
17,O=C(NC(=S)NC1CCCCC1)c1ccc(Cl)cc1,34.7% (inactive)
18,COc1ccc2oc(C(=O)OCC(=O)N(CC(C)C)c3c(N)n(Cc4ccccc4)c(=O)[nH]c3=O)c(C)c2c1,-2.22% (inactive)
19,Cc1ccc(C(=O)COC(=O)CCN2C(=O)C3C4CC(C(Br)C4Br)C3C2=O)cc1 (stereo not given),7.92% (inactive)
20,COC(=O)CCc1sc(Nc2ccc(Br)cc2)nc1-c1ccc(OC)cc1,46.4% (active)
21,O=c1c2ccccc2nc(N/N=C/c2ccccc2)n1O,12.3% (inactive)
22,Cc1cccc(NC(=S)NC23CN4CN(CN(C4)C2)C3)c1,10% (inactive)
23,O=S(=O)(NCc1ccc2c(c1)OCO2)c1cccc2nsnc12,1.8% (inactive)
